The labels stand for the following.
B1: PhoQ; a variant is named by its letters at X, in order, P23837 (parent)
chain: MKKLLRLFFPLSLRVRFLLATAAVVLVLSLAYGMVALIGYSVSFDKTTFRLLRGESNLFYTLAKWENNKLHVELPENIDKQSPTMTLIYDENGQLLWAQRDVPWLMKMIQPDWLKSNGFHEIEADVNDTSLLLSGDHSIQQQLQEVREDDDDAEMTHSVAVNVYPATSRMPKLTIVVVDTIPVELKSSYMVWSWFIYVLSANLLLVIPLLWVAAWWSLRPIEALAKEVRELEEHNRELLNPATTRELTSLVRNLNRLLKSERERYDKYRTTLTDLTHSLKTPLXXLQXXLRSLRSEKMSVSDAEPVMLEQISRISQQIGYYLHRASMRGGTLLSRELHPVAPLLDNLTSALNKVYQRKGVNISLDISPEISFVGEQNDFVEVMGNVLDNACKYCLEFVEISARQTDEHLYIVVEDDGPGIPLSKREVIFDRGQRVDTLRPGQGVGLAVAREITEQYEGKIVAGESMLGGARMEVIFGRQHSAPKDE

In all, about 140,000 sequences were measured (“enrichment ratio after two sorts for PhoP signalling”: median about 0, highest 2% from about 11 on). The entries come from a sample that favours the highest values as a whole. Bounds are passed on as bounds.

The variants in the test derive from B1. The experiment in a line: enrichment ratio after two sorts for PhoP signalling (ratio (wild type AVST 3.29)); higher = more functional. As to conditions: with PhoP (E. coli).
YALF: the enrichment ratio was found to be 3.8.

In the case of PCNL, the enrichment ratio is at most 0.25.

On to QLCD, for which the enrichment ratio is at most 0.25.

Regarding TKMD, the enrichment ratio is 0.263.

For FIAQ, the enrichment ratio was at most 0.25.

In the case of FTMY, the enrichment ratio was 4.04.

For the variant RWMS, the enrichment ratio is at most 0.25.

For the variant SLMF, the enrichment ratio was determined as 2.69.

In the case of HEPH, the enrichment ratio was at most 0.25.

For the variant GIMF, the enrichment ratio came out at 6.62.

Turning to HEVN, the enrichment ratio was at most 0.25.

As for WQCV, the enrichment ratio is at most 0.25.

Consider GYMF, for which the enrichment ratio is at most 0.25.

For the variant SNMF, the enrichment ratio is 19.4.

As to SNCV, the enrichment ratio stood at 14.2.

In the case of HEMF, the enrichment ratio was at most 0.25.

On to SQCV, for which the enrichment ratio stood at 6.68.

Take HEPN: the enrichment ratio amounted to 18.8.

Turning to GNMF, the enrichment ratio amounted to 15.2.

EGYW: the enrichment ratio was at most 0.25.

On to FYIV, for which the enrichment ratio was at most 0.25.

In the case of VIWQ, the enrichment ratio is at most 0.25.

Turning to NEFL, the enrichment ratio is at most 0.25.

With HMPY, the enrichment ratio is at most 0.25.

Regarding RMDS, the enrichment ratio was at most 0.25.

Turning to WDAC, the enrichment ratio was at most 0.25.

Turning to ILVT, the enrichment ratio is at most 0.25.

For the variant GQDA, the enrichment ratio was at most 0.25.

In the case of SNIV, the enrichment ratio was 9.73.

Take SNLS: the enrichment ratio was 11.5.

Take SRLI: the enrichment ratio is 6.88.

For the variant SNLA, the enrichment ratio was 6.53.

For SNVA, the enrichment ratio was 6.33.

On to SNLT, for which the enrichment ratio turned out to be 7.56.

Regarding SNMV, the enrichment ratio was 18.5.

SNMR: the enrichment ratio was found to be 1.49.

TPLI: the enrichment ratio is at most 0.25.

For the variant SNYV, the enrichment ratio was 0.433.

Regarding SNMI, the enrichment ratio is 19.8.

On to SNLI, for which the enrichment ratio turned out to be 11.3.

As to PWPK, the enrichment ratio was at most 0.25.

GTKI: the enrichment ratio was at most 0.25.

As for MYMW, the enrichment ratio was at most 0.25.

Take HSYK: the enrichment ratio is at most 0.25.

As for GPQG, the enrichment ratio is at most 0.25.

In the case of KMHW, the enrichment ratio is at most 0.25.

Regarding GDTD, the enrichment ratio was at most 0.25.

On to DSIT, for which the enrichment ratio was at most 0.25.

Regarding NPMD, the enrichment ratio is at most 0.25.

Regarding WFPK, the enrichment ratio is at most 0.25.

Regarding QDRV, the enrichment ratio is at most 0.25.

Turning to DPTF, the enrichment ratio is at most 0.25.

As for PMYV, the enrichment ratio is at most 0.25.

Turning to QPLQ, the enrichment ratio is at most 0.25.

Regarding YTLQ, the enrichment ratio was determined as 12.8.

As for VYLQ, the enrichment ratio is at most 0.25.

With VTLQ, the enrichment ratio was found to be 11.3.

TTLQ: the enrichment ratio turned out to be 10.7.

Consider GTLQ, for which the enrichment ratio was found to be 15.2.

Consider GYLQ, for which the enrichment ratio was at most 0.25.

For FTLQ, the enrichment ratio came out at 6.79.

For the variant VFLQ, the enrichment ratio is at most 0.25.

Take SQPR: the enrichment ratio is at most 0.25.

As to IAGV, the enrichment ratio is at most 0.25.

Regarding HKDW, the enrichment ratio is at most 0.25.

For GERY, the enrichment ratio is at most 0.25.

SAVR: the enrichment ratio was at most 0.25.

MMAP: the enrichment ratio is at most 0.25.

Consider RAVP, for which the enrichment ratio is at most 0.25.

As to WSVY, the enrichment ratio is at most 0.25.

On to STPW, for which the enrichment ratio is at most 0.25.

For the variant SIGG, the enrichment ratio was 6.86.

Take SING: the enrichment ratio turned out to be 13.7.

As for SLNG, the enrichment ratio came to 0.339.

Turning to RING, the enrichment ratio is at most 0.25.

Take SLTG: the enrichment ratio was 12.5.

As for PLTG, the enrichment ratio is at most 0.25.

Regarding WLTG, the enrichment ratio is at most 0.25.

Turning to SIMG, the enrichment ratio worked out at 13.2.

Turning to TING, the enrichment ratio came to 13.9.

On to KYMG, for which the enrichment ratio was at most 0.25.

Regarding KYNG, the enrichment ratio is at most 0.25.

For NING, the enrichment ratio is at most 0.25.

Consider DHDM, for which the enrichment ratio is at most 0.25.

Consider DCPT, for which the enrichment ratio was at most 0.25.

As to ELTP, the enrichment ratio was at most 0.25.

On to IKSW, for which the enrichment ratio was at most 0.25.

For the variant GMDV, the enrichment ratio was at most 0.25.

For the variant TNRI, the enrichment ratio is at most 0.25.

On to SCYN, for which the enrichment ratio is at most 0.25.

Regarding YRVE, the enrichment ratio was at most 0.25.

In the case of SITG, the enrichment ratio worked out at 16.2.

Turning to SFTG, the enrichment ratio turned out to be 5.29.

Take KYTG: the enrichment ratio was at most 0.25.

Turning to STTG, the enrichment ratio worked out at 7.62.

Turning to SQTG, the enrichment ratio is 9.26.

As for SSTG, the enrichment ratio worked out at 12.4.

For LIWW, the enrichment ratio was at most 0.25.

As for TSIP, the enrichment ratio was at most 0.25.

On to IDFC, for which the enrichment ratio is at most 0.25.

QELP: the enrichment ratio was at most 0.25.

On to ADAS, for which the enrichment ratio was at most 0.25.

Take RGAS: the enrichment ratio is at most 0.25.

On to KDAS, for which the enrichment ratio was at most 0.25.

For TGAS, the enrichment ratio is 14.

With TDAS, the enrichment ratio was 11.6.

Regarding CSAS, the enrichment ratio worked out at 36.6.

In the case of CSAT, the enrichment ratio was at most 0.25.

NGAS: the enrichment ratio was determined as 0.365.

Turning to KSAS, the enrichment ratio was at most 0.25.

In the case of PRQF, the enrichment ratio was at most 0.25.

AFYG: the enrichment ratio is at most 0.25.

Regarding EQHW, the enrichment ratio is at most 0.25.

Take ESQM: the enrichment ratio is at most 0.25.

On to WSTG, for which the enrichment ratio is at most 0.25.

PICR: the enrichment ratio is at most 0.25.

As for QESI, the enrichment ratio was found to be 7.8.

Regarding MCSI, the enrichment ratio amounted to 12.5.

Turning to MESI, the enrichment ratio is 12.5.

Consider MQSI, for which the enrichment ratio is at most 0.25.

Take TESA: the enrichment ratio is 11.7.

As for NESQ, the enrichment ratio is at most 0.25.

Turning to NESA, the enrichment ratio was at most 0.25.

As to MMSI, the enrichment ratio worked out at 8.62.

On to TESQ, for which the enrichment ratio was 22.8.

For QESA, the enrichment ratio is at most 0.25.

For the variant QESQ, the enrichment ratio is at most 0.25.

In the case of MCSK, the enrichment ratio is at most 0.25.

With HEMY, the enrichment ratio was at most 0.25.

Take TSHA: the enrichment ratio is 3.

IPQD: the enrichment ratio was at most 0.25.

Take HTSR: the enrichment ratio was at most 0.25.

For FRDI, the enrichment ratio is at most 0.25.

As for TEQS, the enrichment ratio stood at 7.71.

Regarding GWCG, the enrichment ratio was at most 0.25.

For the variant TLDG, the enrichment ratio is at most 0.25.

On to PGHR, for which the enrichment ratio was at most 0.25.

With TESR, the enrichment ratio was 6.55.

With TESI, the enrichment ratio is 13.5.

Regarding TESK, the enrichment ratio was 6.64.

Regarding QGNK, the enrichment ratio is at most 0.25.

Turning to RDYI, the enrichment ratio is at most 0.25.

In the case of QMSV, the enrichment ratio was 10.5.

As for THGN, the enrichment ratio was at most 0.25.

As for QGGN, the enrichment ratio was determined as 14.7.

As to TGGN, the enrichment ratio stood at 13.9.

Regarding KSGN, the enrichment ratio is at most 0.25.

As to FFGN, the enrichment ratio is at most 0.25.

TSGN: the enrichment ratio came out at 14.9.

In the case of LTGN, the enrichment ratio was at most 0.25.

Turning to YTGN, the enrichment ratio is at most 0.25.

For the variant KCGN, the enrichment ratio was at most 0.25.

TTGN: the enrichment ratio was determined as 21.9.

With QPGN, the enrichment ratio was at most 0.25.

With NSGN, the enrichment ratio was at most 0.25.

The record behind these values is a collection of fitness landscapes (doi:10.1126/science.1257360).
